This is an account of results in PubChem BioAssay AID1851 (National Center for Advancing Translational Sciences (NCATS), 2009).

The structures appear in SMILES notation. Screen size: about 16,000 compounds; about 5,800 (36%) were called active. Inconclusive results (about 23%) are left out. Some of the results follow. Unmarked numbers belong to inactive results. Calls follow the shape of the dose curve; as a rule, active = well fitted curve in the direction sought with a large enough effect; inconclusive = small, poorly fitted or top-dose-only effect, or effect the other way; inactive = no such curve, though single readings can be large or run the other way.
% is scaled to controls: 0 for no effect and ±100 for the full control effect.

The target in this experiment is Cytochrome P450 2C19 (Homo sapiens) (UniProt P33261). Briefly: Cytochrome panel assay with activity outcomes. The note with it: recombinant CYP, pro-luciferin dealkylation, luminescence, p450-cyp2c19; series mostly up to 57.1 µM; activity, negative = inhibition: at the top concentration.
Sequence of Cytochrome P450 2C19 (Homo sapiens) (P33261 whole entry, looked up): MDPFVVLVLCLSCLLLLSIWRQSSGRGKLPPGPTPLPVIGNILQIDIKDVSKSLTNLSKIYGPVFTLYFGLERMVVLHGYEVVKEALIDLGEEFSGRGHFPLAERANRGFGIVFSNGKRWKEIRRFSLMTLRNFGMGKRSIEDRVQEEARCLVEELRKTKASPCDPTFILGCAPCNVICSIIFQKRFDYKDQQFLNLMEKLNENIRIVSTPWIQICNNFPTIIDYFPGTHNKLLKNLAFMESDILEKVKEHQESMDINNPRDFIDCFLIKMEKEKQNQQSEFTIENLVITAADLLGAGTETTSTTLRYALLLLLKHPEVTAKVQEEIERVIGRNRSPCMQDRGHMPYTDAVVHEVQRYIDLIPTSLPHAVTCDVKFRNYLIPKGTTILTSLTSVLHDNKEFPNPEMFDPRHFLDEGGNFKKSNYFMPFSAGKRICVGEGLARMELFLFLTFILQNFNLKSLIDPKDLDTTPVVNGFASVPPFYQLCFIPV
As to `CCN1C(=O)[C@H]2[C@H]3[C@H](O)[C@H](O)C/C(=N/O[C@@H]4O[C@@H](COC(C)=O)[C@@H](OC(C)=O)[C@@H](OC(C)=O)[C@H]4OC(C)=O)[C@@H]3CC[C@@H]2C1=O`, the activity, negative = inhibition is 13.6% [at 11.4 µM]. Still for that read-out and setting: in the case of `CC1=NN(c2ccc(S(=O)(=O)O)cc2)C(=O)/C1=C\c1ccc(Cl)cc1` it was -11.1% [at 11.4 µM]. For the molecule `CCOC(=O)c1[nH]c(COC(=O)CCOc2ccccc2OC)c(C(=O)OCC)c1C`, the half-maximal activity concentration (AC50) was 4.47 µM (active). Take `OC[C@@H]1O[C@@H](n2cnc3c(N[C@H]4CCC[C@@H]4O)ncnc32)[C@H](O)[C@H]1O`: the “activity, negative = inhibition” value was -26.2%. On the same count and under the same terms, in the case of `Cc1ccc(SCc2ccc(C(=O)Nc3cc([N+](=O)[O-])ccc3C)cc2)cc1` it was -29.8%; in that of `O=C(O)[C@H]1CCCN(CCC=C(c2ccccc2)c2ccccc2)C1`, 37%. Regarding `Cn1c(=O)n(CC#N)c2ccccc21`, the AC50 entry was “inactive”. As for `CCOC(=O)c1sc2c(c1C)c(=O)c(C(=O)OCC)cn2CC`, the “activity, negative = inhibition” value is -25.8%.

Turning to `Cc1cc(N=Cc2c(CO)cnc(C)c2O)c(N=Cc2c(CO)cnc(C)c2O)cc1C.[Zn]`, the activity, negative = inhibition was -22.1% [at 11.4 µM]. Same read-out and setting: next, `Nc1nc(-c2ccccc2)c(-c2ccccc2)c(-c2nc(N)nc(-c3ccccc3)c2-c2ccccc2)n1`: 13% [at 11.4 µM]. Regarding `CCCC(=O)Nc1ccc2nc(SCC(=O)Nc3ccc(N4CCOCC4)c(Cl)c3)sc2c1`, the AC50 is 3.98 µM (active). For the molecule `Nc1ccccc1S[C@@H](C[N+](=O)[O-])c1ccc2c(c1)OCO2`, the half-maximal activity concentration (AC50) was 1.58 µM (active). As for `CCN1C(=O)[C@H]2[C@H]3[C@H](O)[C@H](O)C/C(=N/OC[C@@H](C)[C@H](OCc4ccccc4)C(C)C)[C@@H]3CC[C@@H]2C1=O`, the activity, negative = inhibition was -18.6% [at 11.4 µM].

On to `COC(=O)[C@@H]1CC[C@H](C)[C@@H](c2ccc(C)cc2)N1C(=O)c1ccc(/C=N\O[C@@H](C)c2cn([C@H](CO)Cc3ccccc3)nn2)cc1`, for which the half-maximal activity concentration (AC50) is 3.98 µM (active).

On to `O=C(NCC1CCC(C(=O)O)CC1)OCc1ccccc1` (stereo not given), for which the “activity, negative = inhibition” value is -23.7%.

As to `CN(C)Cc1ccccc1-c1nc(NCc2cccs2)c2ccccc2n1`, the “activity, negative = inhibition” value is 21.4%. Same read-out and setting: next, `NC(=O)NC(=O)CSc1nnc(-c2ccco2)n1Cc1ccccc1`: -15.5%.

For the molecule `CCN(CC)S(=O)(=O)c1ccc(OC)c(NC(=O)CSc2ccccc2)c1`, the AC50 was 11.2 µM (active). Take `COC(=O)c1ccc(NC(=O)c2ccccc2NS(=O)(=O)c2ccccc2)cc1`: the AC50 was 3.98 µM (active).

Turning to `Cc1nc(NC(=O)c2ccccc2)sc1-c1csc(Nc2ccc(Cl)cc2)n1`, the half-maximal activity concentration (AC50) is 0.316 µM (active). Take `COc1ccccc1-c1nccc(NCc2cccnc2)n1`: the concentration at half-maximal activity (AC50) was 3.98 µM (active).

Consider `CC1=CC(=O)CC(C)(C)[C@]1(O)/C=C\C(C)=C\C(=O)O`, for which the activity, negative = inhibition is -25.7% [at 11.4 µM].

With `Cc1ccccc1OCC(=O)Nc1sc(C(=O)Nc2cccc(C)c2C)c(C)c1C#N`, the “activity, negative = inhibition” value was 4.91%.

With `C=CCN=C(NC#N)SCc1ccccc1`, the concentration at half-maximal activity (AC50) was 14.1 µM (active). Turning to `Oc1oc(-c2ccccc2)nc1C=Nc1ccccc1`, the AC50 was 3.98 µM (active).

As a reminder, the AC50 is the concentration giving half of the maximal activity seen.
